Assay results: PubChem BioAssay AID504652 (National Center for Advancing Translational Sciences (NCATS), 2011)
Out of some 360,000 compounds screened, about 11,000 (3.1%) were called active. No stated cut-off is given here; in the data, active means activity change below about -30%; inactive means the rest. This excerpt belongs to a sample that is enriched for actives.

Each compound was assayed against D(1A) dopamine receptor (Homo sapiens) (UniProt P21728) (assay: Antagonist of Human D 1 Dopamine Receptor: qHTS). Conditions: HEK293 TREx D1 cells, calcium flux, dopamine EC80; at 10 µM; active compounds read low.
Chain of D(1A) dopamine receptor (Homo sapiens) (P21728 whole entry, looked up): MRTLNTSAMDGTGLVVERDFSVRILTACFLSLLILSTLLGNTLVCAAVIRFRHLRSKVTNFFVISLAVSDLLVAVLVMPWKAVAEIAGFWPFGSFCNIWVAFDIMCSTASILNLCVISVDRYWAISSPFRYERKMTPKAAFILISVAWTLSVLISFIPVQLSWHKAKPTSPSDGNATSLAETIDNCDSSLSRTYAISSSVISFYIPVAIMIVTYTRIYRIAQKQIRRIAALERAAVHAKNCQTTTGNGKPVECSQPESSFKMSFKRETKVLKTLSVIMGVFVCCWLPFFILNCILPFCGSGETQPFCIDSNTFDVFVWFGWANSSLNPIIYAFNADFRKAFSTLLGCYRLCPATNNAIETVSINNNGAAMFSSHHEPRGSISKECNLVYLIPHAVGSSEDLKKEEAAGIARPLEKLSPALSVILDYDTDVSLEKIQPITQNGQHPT
Outline: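 HEK293 T-REx cells expressing inducible, force-coupled D1 receptor; no-wash Ca dye, 30–90 min RT. Cmpd → 180 s read at 1 Hz → EC80 DA → 180 s read.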
On the % scale 0 is the no-effect control and ±100 the full control effect.

Activity change, negative = inhibition, active:
Cn1c(=O)oc2cc(S(=O)(=O)N3CCC(C(=O)Nc4ccc(OC(F)(F)F)cc4)CC3)ccc21 -36.4%
COCCNC(=O)c1snc2ccc(Cl)cc12 -34.4%
O=S(=O)(NC1CCN(S(=O)(=O)c2ccc3c(c2)OCCO3)CC1)c1c(F)cccc1F -30.3%
Cc1ccc(CCNC(=O)C2CCN(c3nnc(-n4cccc4CNc4ccc(C)cc4)s3)CC2)cc1 -30%
CC(C)c1ccc(NC(=S)NC2CC3C=CC2C3)cc1 (centres undefined) -34.1%

Activity change, negative = inhibition, inactive:
O=C(COC(=O)Cc1ccccc1F)NCCc1ccccc1 -27%
COc1ccc(-c2onc(C)c2C)cc1S(=O)(=O)NCc1cccs1 -23.8%
CC(=O)c1cc(C#N)c(SCC(=O)Nc2nccs2)nc1C 2.32%
CC(=O)c1cccc(NC(=S)N2CCCC2)c1 -8.06%
CC(Oc1ccc(F)cc1F)C(=O)/C=C/N(C)C (centres undefined) 2.85%
COc1ccc(NC(=O)CCCN2C(=O)CCn3nc(-c4cn(C)c5ccccc45)cc32)cc1OC 16%
COc1ccc(CCN2C(=O)c3[nH]nc(-c4ccccc4O)c3C2c2ccc(C)cc2)cc1OC (centres undefined) -3.51%
O=C(Nc1ccccc1F)C(c1ccccc1)N1Cc2ccccc2C1=O (centres undefined) -0.199%
CCC(C(=O)Nc1cccc(-c2nc3cccnc3s2)c1C)c1ccccc1 (centres undefined) -4.82%
CC1Cc2ccccc2N1C(=O)CSc1nnc(-c2ccc(S(=O)(=O)N3CCCC3)cc2)n1C (centres undefined) -5.59%
CCC(Cc1ccccc1)NS(=O)(=O)c1ccc2c(c1)NC(=O)CS2 (centres undefined) -0.0752%
CCc1ccc(C(=O)COC(=O)c2ccco2)cc1 3.84%
O=C(OCC(=O)N1CCN(C(=O)c2ccco2)CC1)c1ccc(Cl)c(Cl)c1 -10.9%
COc1ccc(N2CCN(C(=O)CSCc3nc(-c4ccccc4Cl)oc3C)CC2)cc1 -24.8%
CCOC(=O)c1c(-c2ccc(OC)cc2)oc2ccc(OCc3ccc(C(=O)OC)cc3)cc12 4.56%
Cc1ccc(Nc2c(-c3ccc(C)cc3)nc3cnccn23)cc1 12.3%
CCOC(=O)c1cc(NC(=O)c2ccc(F)cc2)c(=O)n2c1oc1ccccc12 0.884%
Cc1cccc(-n2ccnc2SCC(=O)Nc2cc(C(F)(F)F)ccc2Cl)c1 -5.92%
COc1ccc(C2NC(=O)N(C)C3=C2C(=O)N(c2ccc(C(=O)O)cc2)C3)cc1 (centres undefined) -10.6%
